Only some compounds are listed: those with a hit (about 10% of all), similar ones and a draw of the others.
Luciferase inh: Photinus pyralis luciferase inhibition. P08659. purified P. pyralis luciferase, luminescence, biochemical. Potency, µM (highest dose often 115 µM), most hits filed as inhibitors. 2.5% of 76,000 active. AID 1347043; also: nearly all actives have a fitted effect of over 65% in size
Target sequence (P08659 whole entry, looked up): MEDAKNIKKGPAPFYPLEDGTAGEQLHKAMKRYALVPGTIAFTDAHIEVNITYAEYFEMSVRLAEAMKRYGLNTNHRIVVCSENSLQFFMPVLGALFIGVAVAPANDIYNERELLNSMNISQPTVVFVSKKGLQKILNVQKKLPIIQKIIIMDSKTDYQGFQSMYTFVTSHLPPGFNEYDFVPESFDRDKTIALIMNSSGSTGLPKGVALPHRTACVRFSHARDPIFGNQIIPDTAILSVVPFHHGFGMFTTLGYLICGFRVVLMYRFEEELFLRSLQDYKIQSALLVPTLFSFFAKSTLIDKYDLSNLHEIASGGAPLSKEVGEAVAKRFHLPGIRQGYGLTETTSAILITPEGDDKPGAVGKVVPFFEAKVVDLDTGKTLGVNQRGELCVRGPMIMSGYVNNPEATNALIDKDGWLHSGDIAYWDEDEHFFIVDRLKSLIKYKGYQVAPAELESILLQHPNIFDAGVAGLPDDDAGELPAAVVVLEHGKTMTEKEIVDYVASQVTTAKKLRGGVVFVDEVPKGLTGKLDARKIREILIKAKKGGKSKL
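FLuc 10nM, D-luciferin 10uM, ATP 10uM, Mg acetate 10mM, Tris acetate pH 7.5, Tween/BSA; cpd qHTS; enzyme added last; CCD luminescence.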
GPT2 inh: blocks human glutamate pyruvate transaminase 2; Q8TD30; Recombinant GPT2, coupled pyruvate oxidase/HRP Amplex Red fluorescence; Potency, µM (titrated, usually from 57.7 µM), without a hit: at the highest dose activity change, negative = inhibition, hits mostly inhibitors; 0.25% of 100,000 active; also: nearly all actives have a fitted effect of over 60% in size
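Recombinant GPT2 (10ng/uL) with 250uM a-KG and 2mM L-alanine, 30 min at room temperature, in HEPES pH 7.5 buffer. Pyruvate detected by pyruvate oxidase/HRP/Amplex Red fluorescence after 30 min in the dark; AOA (50uM) as positive control.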
NPR1 antag: antagonists of human natriuretic peptide receptor Npr1 | 1.6% of 76,000 active | HEK293 hNpr1 GloSensor cGMP, ANP-stimulated luminescence | Potency, µM (titrated, usually from 46.3 µM), inactives show at the highest dose activity change, negative = inhibition, actives largely listed as inhibitors | AID 1347048; calls by dose curve; also: nearly all actives have a fitted effect of over 60% in size
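HEK293 cells stably expressing human Npr1 and cGMP GloSensor pGS-40F, loaded 2 h with 2% GloSensor reagent, given compound 30 min at room temperature. Luminescence read before and 20 min after 0.1 nM hNppA.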
NIH3T3 tox: kills NIH 3T3 cells | NIH 3T3 viability, CellTiter-Glo ATP luminescence, 48-72 h | Potency, µM (top dose mostly 96.7 µM), inactives show at the highest dose activity change, negative = cytotoxicity, actives largely listed as inhibitors | 4.3% of 94,000 active | AID 1345082; also: nearly all actives have a fitted effect of over 55% in size
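Cytotoxicity is measured as loss of cellular ATP: NIH 3T3 cells (400/well) are exposed to compound for 48 or 72 hr at 37 °C, then CellTiter-Glo luminescence is imaged after 10 min at room temperature.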
HEK cytotox: kills HEK 293 cells; Potency, µM (series often up to 115 µM), without a hit: at the top dose activity change, negative = cytotoxicity, most hits filed as inhibitors; 6.6% of 94,000 active; AID 1345083; HEK 293 viability, ATP luminescence (CellTiter-Glo), 48-72 h; also: nearly all actives have a fitted effect of over 60% in size
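Viability of HEK 293 cells, plated at 250 cells/well, was judged by cellular ATP after compound treatment for 48 or 72 hr. Luminescence was imaged 10 min after CellTiter-Glo addition at room temperature.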
* hit, by the source's call; i = inactive; ? = inconclusive; . = no result shown; [ ] = another dose, or the depositor's remark. Unless noted, calls follow the shape of the dose curve; as a rule, active = well fitted curve in the direction sought with a large enough effect; inconclusive = small, poorly fitted or top-dose-only effect, or another doubt; inactive = no such curve, though single readings can be large; an effect the other way counts as inactive or inconclusive. % is scaled to controls: 0 for no effect and ±100 for the full control effect; potency is read from the fitted curve at half-maximal effect.

SMILES | Luciferase inh | GPT2 inh | NPR1 antag | NIH3T3 tox | HEK cytotox
Cc1ccc(-c2noc(-c3nc(-c4cccnc4)no3)n2)cc1 | i | -10.5% | -0.1% | -6.4% | -1.1%
COc1ccc(F)cc1-c1ccc(CN2CCC(NC(=O)c3ccccn3)C2)cc1 (centres undefined) | . | . | . | 44.7µM* | ?
CCOc1ccc(NC(=O)CN2C(=O)NC3(CCC(C)CC3)C2=O)cc1 (centres undefined) | i | i | -0.3% | -27.3% | -24.1%
O=C(N1CCC(c2nc(-c3ccccc3)no2)C1)C1(c2ccccc2)CC1 (centres undefined) | i | 0.5% | ? | ? | ?
C#CCNC(=O)c1cc(-c2ccc(OC)cc2)nc2c1cnn2C | . | . | . | 50.1µM* | ?
COc1ccc(-c2noc(-c3ccc(N4C[C@H]5CC[C@H]4C5)nc3)n2)cc1 | 25.1µM* | -2.6% | ? | -22.2% | ?
CCc1ccccc1NC(=O)Cn1c(N2CCOCC2)nc(COC)cc1=O | i | -1.5% | -0.8% | -13.9% | -7.9%
CCCCn1c(=O)c(C(=O)N2CCCC(C)C2)nc2cccnc21 (centres undefined) | . | -2.0%[88.5 µM] | . | -21.5%[138 µM] | -15.0%[172 µM]
COc1ccc(-c2cc(N3CCC(NC(=O)COc4cccc(C)c4)CC3)n[nH]2)cc1 | i | i | ? | 39.8µM* | ?
Cc1cccc(C)c1N1C(C(=O)OC(C)(C)C)=C(O)c2ccccc2S1(=O)=O | . | . | . | 20µM* | ?
CCc1ccc(S(=O)(=O)c2nnn3c2nc(NCc2ccc(F)cc2)c2ccccc23)cc1 | . | -7.8% | . | ? | -20.7%
CC(C)CNc1ccc2c(n1)C(C)(C(=O)NC1CCN(C)CC1)CN(Cc1ccccc1)C2 (centres undefined) | i | -6.2% | 3.5% | 31.6µM* | ?
Cc1nn(-c2ccccc2)c2c1C(C)N(C1CCN(C(=O)NC(C)C)C1)C2=O (centres undefined) | . | . | . | ? | -19.8%
O=C(CNC(=O)c1ccc(-c2cnc3ccccc3c2)cc1)NCCc1ccccc1 | . | . | . | -25.7% | -14.3%
CC1(C(=O)NCCOc2ccccc2)CCCc2cnc(Nc3cccnc3)nc21 (centres undefined) | i | 1.8%[88.5 µM] | -15.7%[70.6 µM] | ? | 100µM*
CNC(=O)c1ccccc1Nc1cc(Nc2ccc(N3CCOCC3)cc2OC)ncc1C(F)(F)F | . | 22.4µM* | . | . | .
O=C(NC1CCCCCCC1)c1ccc(Cn2ccn3nc4c(c3c2=O)CCCC4)cc1 | i | -7.9% | -18.0% | ? | 31.6µM*
COc1ccccc1CNC(=O)C1CCCN(Cc2cccc(-c3ccc(F)cc3F)c2)C1 (centres undefined) | . | i | . | ? | ?
COCCCNC(=O)c1ccc2nnc(CC3CC3)n2c1 | . | i | . | -23.0%[138 µM] | -14.0%[172 µM]
O=C(Nc1ccc(F)cc1)c1nc2sccn2c1-c1cccnc1 | . | -8.5% | . | -3.4% | -2.9%
COc1ccc(NC(=O)N2Cc3[nH]cnc3C[C@H]2c2nc(-c3ccc(OC)cc3)no2)cc1 | ? | -10.1% | -28.6% | ? | -8.9%
CCc1cccc2c(C(CC(=O)N3CCCC3)c3cccc([N+](=O)[O-])c3)c[nH]c12 (centres undefined) | i | 4.9% | -12.7% | 28.2µM* | ?
COc1ccc(C(=O)NC2CCN(Cc3ccc(-c4cc(F)ccc4OC)cc3)C2)cc1 (centres undefined) | . | . | . | 17.8µM* | 22.4µM*
COc1ccc(F)cc1-c1ccc(CN2CCC(NC(=O)c3cccnc3)C2)cc1 (centres undefined) | . | . | . | ? | 50.1µM*
CC(C)NC(=O)C1CCCN1c1nccc(Nc2ccccc2F)n1 (centres undefined) | . | i | . | -16.5%[138 µM] | ?
SMILES | Luciferase inh | GPT2 inh | NPR1 antag | NIH3T3 tox | HEK cytotox
CC(=O)N1CC2(CCN(CC3CC3)C2)Cc2ccccc21 (centres undefined) | . | -6.3%[88.5 µM] | . | -9.3%[138 µM] | -6.9%[172 µM]
Cc1cc(-c2cc3c(cn2)CN(CC2CCOC2)CCN3)ccn1 (centres undefined) | ? | i | 4.3%[70.6 µM] | ? | -30.4%[172 µM]
CC1Oc2ccc(NC(=O)c3ccccc3F)cc2CN(Cc2ccccc2F)C1=O (centres undefined) | i | 2.4% | -0.4% | ? | ?
CC(C)(C)C1CCC2(CC1)NC(=O)N(CC(=O)NCc1ccccc1)C2=O (centres undefined) | i | i | 3.7% | -24.4% | ?
CNC(=O)C1CCN(c2nccc(Nc3ccccc3Cl)n2)CC1 | . | -12.9%[88.5 µM] | . | ? | ?
COc1ccc(NC(=O)C2(C)CCCc3cnc(NCc4ccccc4)nc32)cn1 (centres undefined) | i | -22.9%[88.5 µM] | -16.2%[70.6 µM] | ? | ?
O=[S+]1([O-])NC2(CCCN(Cc3ccccc3)C2)CNc2ccccc21 (centres undefined) | i | -3.8% | 8.6% | -20.8% | ?
COc1cccc(C(=O)N2CCC(Cc3nc(C(C)C)no3)CC2)c1 | i | i | -15.9% | ? | ?
CCCC(O)CN1CCC(=O)N(Cc2ccccc2)Cc2cc(F)ccc21 (centres undefined) | . | . | . | ? | 79.4µM*
Cc1cccc(C(=O)N2C(C(=O)NCc3ccc4c(c3)OCO4)COC23CCC(C)CC3)c1 (centres undefined) | i | i | 3.8% | ? | ?
Cc1nc(N2CCC(NC(=O)c3nn(C)c4ccccc34)CC2)cc(C(F)(F)F)n1 | i | -0.2% | ? | ? | 44.7µM*
Cn1c(CN2CCC3(CCNCC3)C2)cc2ccccc21 | i | -2.3% | 1.6% | ? | ?
COc1cc(NC(=O)CCN2CCCCCC2=O)ccc1NC(=O)C(C)(C)C | i | -3.7% | 9.6% | -25.7% | -0.2%
Cc1nc2cccnc2n1CC1CCCN(S(=O)(=O)c2cccc(F)c2)C1 (centres undefined) | i | i | -18.2% | ? | 35.5µM*
COc1cc(-c2onc(C)c2C(=O)NCCCCc2ccccc2)cc(OC)c1OC | i | -1.5% | -5.2% | ? | 89.1µM*
COc1ccc(F)cc1-c1ccc(CN2CCC(NC(=O)Nc3ccccc3)C2)cc1 (centres undefined) | . | . | . | 12.6µM* | 20µM*
Cc1noc(C)c1-c1cnc2[nH]cc(CC(N)=O)c2c1 | i | -26.9%[88.5 µM] | -3.9%[70.6 µM] | 10µM* | ?
O=C(Nc1cccnc1)c1nc2c(o1)CCN(Cc1ccc(F)c(F)c1)CC2 | 70.8µM* | 0.7%[88.5 µM] | 28.2µM* | ? | ?
O=C(NC1CCCN(c2cc(-c3ccccc3)[nH]n2)C1)c1cc(Cl)ccc1F (centres undefined) | i | -7.7% | -20.1% | ? | ?
CN(Cc1cccnc1)c1ccc2ncc(Nc3ccc(F)cc3)n2n1 | i | ? | ? | ? | 79.4µM*

Screens (PubChem)
